Test results from PubChem BioAssay.
Several values for one entry are separate records, joined by “and”; a condition that tells them apart may be missing. Identical values can stand only once. Some structures have more than one record in an assay (separate samples or runs), and their calls can disagree. Activity calls are given as the source filed them.

Tests used:
[1] = test system: PRMT1 (protein arginine N-methyltransferase 1); test: small molecules binding arginine methyltransferase PRMT1 – biochemical, small-molecule microarray, 635 nm fluorescence, primary screen (AID 1088); conditions: higher = more signal;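 further: binding of Prmt1 protein to compounds spotted on small-molecule microarray slides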
[2] = growth effects on S. cerevisiae YJM789 – YJM789 clinical isolate, OD600, 24 h, basal, primary screen (AID 1089); conditions: higher = more signal, called active from +8 up or from −8 down;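 further: growth of clinical yeast isolate S. cerevisiae YJM 789 seeded 1000 cells per well; test concentration not given here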
[3] = S. pombe growth modifiers, basal conditions – strain 972, OD600, 24 h, no modulator, primary screen (AID 1090);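 further: basal condition with compound alone and no growth modifier present; test concentration not given here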; conditions: S. pombe 972 growth, higher = more signal, called active from +8 up or from −8 down
[4] = budding yeast growth modifiers under rapamycin – strain BY4716, OD600, 96 h, primary screen (AID 1091); further: test concentration not given here; conditions: S. cerevisiae BY4716 + rapamycin, higher = more signal, called active from +8 up or from −8 down
[5] = target: Torsin-1A-interacting protein 2 (Homo sapiens) (UniProt Q8NFQ8); test: small molecules binding lysate-expressed LULL1 – cell lysate, human LULL1 lysate, 635/667 nm fluorescence, primary screen (AID 1092); conditions: small-molecule microarray, hLULL1 lysate binding, 635 nm fluorescence; higher = more signal;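 further: probe is lysate of COS7 cells overexpressing human LULL1; score merges per-feature 667 nm fluorescence with signal-to-noise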
[6] = optical density change of DRC41 E. coli – strain DRC41, OD650, 24 h, E. coli filamentation project, primary screen (AID 1093);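 further: MC1000 strain lacking acrAB efflux and sulA so SOS filamentation is blocked; test concentration not given here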; conditions: E. coli DRC41 growth, higher = more signal, called active from +8 up or from −8 down
[7] = probe aLefty2 binding to arrayed compounds – biochemical, biotinylated probe, 635/667 nm fluorescence, primary screen (AID 1094); conditions: small-molecule microarray, higher = more signal;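 further: score merges spot fluorescence near 667 nm with spot signal-to-noise ratio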
[8] = test system: Noggin (protein binding on small-molecule microarray); test: small molecules binding Noggin protein – biochemical, 635/667 nm fluorescence, primary screen (AID 1095); conditions: 635 nm fluorescence, higher = more signal;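 further: score merges 667 nm feature fluorescence with signal to noise over triplicate slides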
[9] = target: Neurogenic locus notch homolog protein 3 (Homo sapiens) (UniProt Q9UM47); test: small molecules binding NOTCH3 protein – biochemical, 635/667 nm fluorescence, primary screen (AID 1096); conditions: small-molecule microarray, 635 nm fluorescence, higher = more signal
[10] = probe aEGFR binding to arrayed compounds – biochemical, biotinylated probe, 635/667 nm fluorescence, primary screen (AID 1097); conditions: small-molecule microarray, higher = more signal;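 further: probe is a biotinylated anti-EGFR antibody binding compounds printed on slides; score combines fluorescence near 667 nm and signal to noise of each spot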
[11] = test system: Plasmodium falciparum Sir2 (PF13_0152, Sir2A); test: Plasmodium falciparum Sir2A binding compounds – biochemical, small-molecule microarray, 635 nm fluorescence, primary screen (AID 1098); conditions: fluorescence 635 nm, higher = more signal;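 further: score merges spot fluorescence intensity with its signal-to-noise ratio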
[12] = probe aDKK1 binding to arrayed compounds – biochemical, biotinylated probe, 635/667 nm fluorescence, primary screen (AID 1099); conditions: small-molecule microarray, higher = more signal;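 further: score merges 667nm spot fluorescence with signal to noise across triplicate slides; reference of the scale not given here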
[13] = probe aCHRDL2 binding to arrayed compounds – biochemical, biotinylated probe, 635/667 nm fluorescence, primary screen (AID 1100); conditions: small-molecule microarray, higher = more signal
[14] = change in splice reporter luminescence, either direction, cell-based, HEK293, spliceosome inhibition project, primary screen (AID 1101); conditions: HEK293 splicing luciferase reporter, 24 h, higher = more signal, called active from +8 up or from −8 down;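 further: HEK293 cells carrying a splicing-competent luciferase reporter gene; test concentration not given here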
[15] = target: Fibroblast growth factor 10 (Homo sapiens) (UniProt O15520); test: compounds binding fibroblast growth factor 10 – biochemical, small-molecule microarray, 635 nm fluorescence, primary screen (AID 1102); conditions: FGF10 binding, fluorescence 635 nm, higher = more signal
[16] = test system: glycogen synthase kinase-3 (GSK3A per assay name; protocol says GSK3B); test: compounds binding glycogen synthase kinase-3 – biochemical, small-molecule microarray, 635 nm fluorescence, GSK3A, primary screen (AID 1103); conditions: fluorescence 635 nm, higher = more signal; further: the record names both GSK3A and GSK3B
[17] = target: Epidermal growth factor receptor (Homo sapiens) (UniProt P00533); test: compounds binding epidermal growth factor receptor – biochemical, small-molecule microarray, 635 nm fluorescence, primary screen (AID 1104); conditions: EGFR binding, higher = more signal;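 further: score merges 667 nm emission intensity with spot signal to noise over triplicate slides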
[18] = target: Follistatin-related protein 3 (Homo sapiens) (UniProt O95633); test: compounds binding follistatin-related protein 3 – biochemical, small-molecule microarray, 635 nm fluorescence, primary screen (AID 1105); conditions: FSTL3 binding, higher = more signal;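 further: score merges emission near 667 nm and signal to noise per printed spot across three slides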
[19] = target: Dickkopf-related protein 1 (Homo sapiens) (UniProt O94907); test: small molecules binding DKK1 protein – biochemical, small-molecule microarray, 635 nm fluorescence scan, primary screen (AID 1106); conditions: higher = more signal;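 further: score merges emission near 667 nm with signal to noise over three replicate slides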
[20] = test system: Inhibin beta A chain (activin A); test: small molecules binding activin A – biochemical, small-molecule microarray, 635 nm fluorescence scan, primary screen (AID 1107); conditions: INHBA, higher = more signal;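 further: mouse activin A protein probed at 4.33 µg/mL on printed slides; score merges bound-protein fluorescence near 667 nm with spot signal-to-noise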

Neurogenic locus notch homolog protein 3 (Homo sapiens), sequence (Q9UM47 whole entry, looked up): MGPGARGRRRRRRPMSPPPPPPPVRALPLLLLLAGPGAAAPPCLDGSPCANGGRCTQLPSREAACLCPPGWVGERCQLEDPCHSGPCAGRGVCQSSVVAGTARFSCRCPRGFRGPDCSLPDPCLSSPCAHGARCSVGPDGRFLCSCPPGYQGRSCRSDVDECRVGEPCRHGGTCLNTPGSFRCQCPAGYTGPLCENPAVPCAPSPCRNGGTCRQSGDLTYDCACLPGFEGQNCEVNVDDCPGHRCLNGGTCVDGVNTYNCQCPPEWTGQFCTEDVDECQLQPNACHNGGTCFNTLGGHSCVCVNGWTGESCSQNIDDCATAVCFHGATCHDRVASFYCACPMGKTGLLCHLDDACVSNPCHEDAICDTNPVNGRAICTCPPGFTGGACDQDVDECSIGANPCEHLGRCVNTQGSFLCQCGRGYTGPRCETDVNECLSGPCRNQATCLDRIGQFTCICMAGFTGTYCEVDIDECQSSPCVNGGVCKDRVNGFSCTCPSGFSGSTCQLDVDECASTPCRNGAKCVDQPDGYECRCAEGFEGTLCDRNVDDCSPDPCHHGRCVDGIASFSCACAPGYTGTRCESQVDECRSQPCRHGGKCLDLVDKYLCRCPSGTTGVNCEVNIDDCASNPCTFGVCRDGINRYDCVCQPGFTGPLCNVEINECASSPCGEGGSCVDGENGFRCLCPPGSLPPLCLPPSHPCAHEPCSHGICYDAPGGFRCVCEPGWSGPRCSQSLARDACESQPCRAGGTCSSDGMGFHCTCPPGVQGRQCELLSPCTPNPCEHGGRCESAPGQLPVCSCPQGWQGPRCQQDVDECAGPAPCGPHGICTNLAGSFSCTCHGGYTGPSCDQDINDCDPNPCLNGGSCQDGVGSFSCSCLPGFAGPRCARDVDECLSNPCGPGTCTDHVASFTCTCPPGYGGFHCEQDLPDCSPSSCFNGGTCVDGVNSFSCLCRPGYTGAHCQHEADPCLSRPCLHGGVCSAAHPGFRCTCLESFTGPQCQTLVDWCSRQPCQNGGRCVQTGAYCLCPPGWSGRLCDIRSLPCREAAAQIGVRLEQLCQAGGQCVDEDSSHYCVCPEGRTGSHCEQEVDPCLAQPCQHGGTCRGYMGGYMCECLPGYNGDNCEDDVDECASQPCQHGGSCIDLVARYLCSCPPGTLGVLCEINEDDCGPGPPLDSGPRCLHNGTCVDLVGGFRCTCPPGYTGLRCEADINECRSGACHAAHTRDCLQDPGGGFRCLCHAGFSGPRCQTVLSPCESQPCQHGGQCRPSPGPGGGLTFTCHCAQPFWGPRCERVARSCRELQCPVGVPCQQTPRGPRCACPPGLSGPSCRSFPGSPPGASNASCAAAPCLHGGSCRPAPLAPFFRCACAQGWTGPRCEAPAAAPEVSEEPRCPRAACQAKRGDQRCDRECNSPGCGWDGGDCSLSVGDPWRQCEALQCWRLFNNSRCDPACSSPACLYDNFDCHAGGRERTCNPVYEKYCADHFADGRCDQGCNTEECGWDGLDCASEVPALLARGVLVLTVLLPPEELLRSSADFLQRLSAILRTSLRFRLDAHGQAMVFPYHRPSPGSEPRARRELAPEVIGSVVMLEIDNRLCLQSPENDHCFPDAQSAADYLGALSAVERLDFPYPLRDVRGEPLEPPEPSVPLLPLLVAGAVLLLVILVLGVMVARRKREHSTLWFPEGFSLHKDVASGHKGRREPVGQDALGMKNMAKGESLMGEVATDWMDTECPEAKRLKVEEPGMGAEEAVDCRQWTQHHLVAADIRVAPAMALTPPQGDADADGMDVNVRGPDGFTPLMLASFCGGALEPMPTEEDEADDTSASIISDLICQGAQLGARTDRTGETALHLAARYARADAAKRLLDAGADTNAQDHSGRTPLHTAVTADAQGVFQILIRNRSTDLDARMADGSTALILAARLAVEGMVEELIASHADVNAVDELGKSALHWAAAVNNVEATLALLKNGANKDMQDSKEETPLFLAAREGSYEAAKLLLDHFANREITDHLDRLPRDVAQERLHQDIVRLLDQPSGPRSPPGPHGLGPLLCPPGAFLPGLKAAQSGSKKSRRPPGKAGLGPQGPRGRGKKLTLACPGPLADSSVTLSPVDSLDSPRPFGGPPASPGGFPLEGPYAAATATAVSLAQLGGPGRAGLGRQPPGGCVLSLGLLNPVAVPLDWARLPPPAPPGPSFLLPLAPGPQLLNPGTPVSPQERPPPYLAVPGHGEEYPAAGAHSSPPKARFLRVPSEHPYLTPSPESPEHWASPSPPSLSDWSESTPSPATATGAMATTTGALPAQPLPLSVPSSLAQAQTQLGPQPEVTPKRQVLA
Fibroblast growth factor 10 (Homo sapiens), sequence (O15520 whole entry, looked up): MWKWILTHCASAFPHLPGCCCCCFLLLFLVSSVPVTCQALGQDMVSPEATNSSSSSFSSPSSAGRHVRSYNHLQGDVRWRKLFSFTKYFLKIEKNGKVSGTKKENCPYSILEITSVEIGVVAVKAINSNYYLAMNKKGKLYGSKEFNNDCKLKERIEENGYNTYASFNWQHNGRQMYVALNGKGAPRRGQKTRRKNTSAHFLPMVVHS
Dickkopf-related protein 1 (Homo sapiens), sequence (O94907 whole entry, looked up): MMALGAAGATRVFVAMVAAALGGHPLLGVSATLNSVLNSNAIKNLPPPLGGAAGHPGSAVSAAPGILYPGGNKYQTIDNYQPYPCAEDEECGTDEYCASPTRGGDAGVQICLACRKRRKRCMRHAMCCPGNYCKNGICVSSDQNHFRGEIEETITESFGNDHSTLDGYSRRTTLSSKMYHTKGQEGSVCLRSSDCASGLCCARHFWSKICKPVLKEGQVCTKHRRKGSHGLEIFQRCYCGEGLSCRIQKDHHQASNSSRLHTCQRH
Follistatin-related protein 3 (Homo sapiens), sequence (O95633 whole entry, looked up): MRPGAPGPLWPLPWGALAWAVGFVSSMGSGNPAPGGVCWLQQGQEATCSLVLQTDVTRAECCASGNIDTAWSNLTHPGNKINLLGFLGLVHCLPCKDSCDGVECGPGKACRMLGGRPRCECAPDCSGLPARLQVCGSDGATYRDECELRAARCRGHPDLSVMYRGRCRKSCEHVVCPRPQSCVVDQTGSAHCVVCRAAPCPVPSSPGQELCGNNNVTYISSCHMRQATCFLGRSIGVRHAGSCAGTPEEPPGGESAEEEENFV
Torsin-1A-interacting protein 2 (Homo sapiens), sequence (Q8NFQ8 whole entry, looked up): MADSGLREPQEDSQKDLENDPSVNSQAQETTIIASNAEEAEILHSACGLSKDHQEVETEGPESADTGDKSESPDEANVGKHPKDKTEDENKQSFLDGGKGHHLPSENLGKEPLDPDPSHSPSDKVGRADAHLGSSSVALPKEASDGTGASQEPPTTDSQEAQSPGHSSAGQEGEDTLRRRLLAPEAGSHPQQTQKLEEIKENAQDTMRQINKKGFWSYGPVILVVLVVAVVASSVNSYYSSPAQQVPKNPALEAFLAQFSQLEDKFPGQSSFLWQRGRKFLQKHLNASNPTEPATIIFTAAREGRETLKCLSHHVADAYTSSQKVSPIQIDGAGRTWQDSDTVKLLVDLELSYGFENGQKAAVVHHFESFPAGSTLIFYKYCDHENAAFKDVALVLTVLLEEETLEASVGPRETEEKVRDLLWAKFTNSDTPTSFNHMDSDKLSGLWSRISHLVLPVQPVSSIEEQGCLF
Epidermal growth factor receptor (Homo sapiens), sequence (P00533 whole entry, looked up): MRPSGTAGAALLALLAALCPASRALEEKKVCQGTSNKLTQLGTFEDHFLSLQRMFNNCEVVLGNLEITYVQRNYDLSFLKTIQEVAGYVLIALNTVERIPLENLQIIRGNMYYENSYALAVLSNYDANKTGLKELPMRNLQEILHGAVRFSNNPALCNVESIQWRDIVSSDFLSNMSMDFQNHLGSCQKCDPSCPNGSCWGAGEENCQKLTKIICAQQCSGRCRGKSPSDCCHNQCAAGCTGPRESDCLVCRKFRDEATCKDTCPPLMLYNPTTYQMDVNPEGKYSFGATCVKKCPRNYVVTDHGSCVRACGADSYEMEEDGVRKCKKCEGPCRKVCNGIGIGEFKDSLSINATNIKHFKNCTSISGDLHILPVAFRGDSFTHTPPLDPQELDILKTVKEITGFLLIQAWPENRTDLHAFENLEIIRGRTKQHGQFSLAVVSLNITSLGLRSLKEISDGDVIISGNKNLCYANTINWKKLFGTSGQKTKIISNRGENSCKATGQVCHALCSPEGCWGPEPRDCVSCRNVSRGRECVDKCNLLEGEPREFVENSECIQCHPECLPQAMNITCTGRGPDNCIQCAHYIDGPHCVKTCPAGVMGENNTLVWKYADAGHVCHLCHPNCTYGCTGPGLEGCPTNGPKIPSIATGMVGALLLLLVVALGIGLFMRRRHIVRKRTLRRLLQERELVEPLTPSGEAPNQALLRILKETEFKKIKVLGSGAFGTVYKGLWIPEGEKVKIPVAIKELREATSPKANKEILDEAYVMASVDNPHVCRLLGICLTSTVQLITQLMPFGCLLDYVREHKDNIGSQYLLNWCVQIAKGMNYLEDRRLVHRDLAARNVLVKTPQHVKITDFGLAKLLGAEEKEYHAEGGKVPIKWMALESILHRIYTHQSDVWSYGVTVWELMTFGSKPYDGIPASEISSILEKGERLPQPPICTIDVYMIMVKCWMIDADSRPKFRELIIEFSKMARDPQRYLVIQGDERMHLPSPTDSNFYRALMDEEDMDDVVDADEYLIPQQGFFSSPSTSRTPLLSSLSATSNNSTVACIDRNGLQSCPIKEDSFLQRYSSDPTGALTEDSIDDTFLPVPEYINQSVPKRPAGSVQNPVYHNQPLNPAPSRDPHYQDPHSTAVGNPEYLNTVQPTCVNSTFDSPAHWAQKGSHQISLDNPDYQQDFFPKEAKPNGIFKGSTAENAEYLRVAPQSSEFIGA

| Compound | composite z-score [1] | z-score [2] | z-score [3] | z-score [4] | composite z-score [5] | z-score [6] | composite z-score [7] | composite z-score [8] | composite z-score [9] | composite z-score [10] | composite z-score [11] | composite z-score [12] | composite z-score [13] | z-score [14] | composite z-score [15] | composite z-score [16] | composite z-score [17] | composite z-score [18] | composite z-score [19] | composite z-score [20] |
| --- | --- | --- | --- | --- | --- | --- | --- | --- | --- | --- | --- | --- | --- | --- | --- | --- | --- | --- | --- | --- |
| CCOC(=O)c1ccc(NC(=O)O[C@H]2[C@H](OC(=O)Nc3ccccc3)[C@H](OC(=O)Nc3ccccc3)[C@@H](OC)O[C@@H]2CO)cc1 | 1.53 | 1.65 (inactive) and 0.863 (inactive) | 1.87 (inactive) and 1.43 (inactive) | -1.19 (inactive) and 8.89 (active) | 3.01 and 3.02 | 0.626 (inactive) and 0.455 (inactive) | 0.375 and 0.0544 | 0.536 and 1.04 | 1.04 and 1.05 | 0.445 and -0.0118 | 1.45 and 1.74 | 0.968 and 0.673 | 0.873 and 0.902 | -0.285 (inactive) and -0.997 (inactive) | 1.27 and 0.968 | 1.31 and 1.33 | 0.591 and 0.218 | 1.39 and 1.38 | 0.531 and 0.259 | 0.888 and 0.327 |
| C=C[C@H](C)[C@H](O)c1ccc(O)c2ccccc12 | -0.0037 and -0.738 | -3.96 (inactive) and -3.22 (inactive) | -10.7 (active) and -6.18 (inactive) | 4.04 (inactive) and 4.01 (inactive) | 0.48 and 0.622 | 1.84 (inactive) and 1.81 (inactive) | -0.274 and -0.168 | -0.431 and -0.211 | -0.283 and -0.073 | -0.275 and -0.203 | -0.826 and -0.608 | -0.338 and -0.232 | 0.151 and -0.0669 | -2.7 (inactive) and -1.54 (inactive) | -1.16 and 0.187 | -0.0928 and -0.78 | -0.989 and 0.375 | -0.433 and -0.63 | -0.644 and -0.0107 | 0.794 and 0.956 |
| C=CC[C@@H](O)c1ccc(O)c2ccccc12 | 1.57 and 1.49 | -22 (active) and -23.3 (active) | -20 (active) and -20.4 (active) | 6.56 (inactive) and 5.68 (inactive) | 1.01 and 0.0783 | 1.92 (inactive) and 0.416 (inactive) | -0.0511 and -0.0812 | 1.1 and 0.869 | 1.11 and 1.1 | 0.0153 and -0.0531 | 1.35 and 1.41 | -0.05 and -0.227 | -0.0013 and -0.333 | -0.879 (inactive) and 3.08 (inactive) | 0.991 and 1.34 | 0.797 and 1.25 | 1.33 and 1.15 | 1.2 and 1.43 | 0.817 and 1.14 | 1.38 and 0.954 |
| COC(=O)C1=C(C)N(Cc2ccccc2)C2=C3C(=O)N(C)C(=O)[C@@H]3[C@@](O)(C(=O)OC)C(=O)N2[C@@H]1c1ccccc1 | 0.471 and 0.0202 | 0.0264 (inactive) and -1.64 (inactive) | -0.774 (inactive) and -1.87 (inactive) | -0.807 (inactive) and -0.913 (inactive) | 0.0055 and 0.222 | 0.858 (inactive) and -0.0481 (inactive) | 0.0494 and -0.184 | 0.34 and 0.538 | 0.182 and 0.361 | -0.138 and 0.131 | -0.0387 and 0.0245 | 0.0287 and -0.103 | -0.282 and -0.486 | -0.18 (inactive) and -0.675 (inactive) | 0.786 and 0.387 | 0.0745 and 0.608 | 0.533 and 0.834 | 0.285 and 0.502 | 0.103 and 0.211 | 0.476 and 0.292 |
| CO[C@H]1COC(=O)[C@H](C)NC(=O)CC=C[C@@H](C)[C@H](OC)COC(=O)CC=C[C@@H]1C | 1.4 | 1.17 (inactive) | 0.306 (inactive) | 1.13 (inactive) | -0.247 | 1.3 (inactive) | -0.235 | 1.32 | 0.164 | 0.0556 | 0.523 | -0.785 | -1.62 | 0.506 (inactive) | 0.504 | 1.04 | 1.49 | 1.45 | 1.62 | 1.68 |
| CCOC(=O)C[C@H]1[C@H](OC(=O)c2ccccc2-c2ccccc2)[C@@H](NC(=O)Cc2ccc(OC)cc2)c2cc(OCCCO)ccc2N1C(=O)c1ccc2ccccc2n1 | -0.557 and 0.587 | -0.321 (inactive) and -0.249 (inactive) | -0.0002 (inactive) and -0.478 (inactive) | -0.411 (inactive) and 0.456 (inactive) | 0.347 and 0.379 | 2.43 (inactive) and 1.41 (inactive) | -0.0953 and 0.0397 | 0.248 and 0.329 | 0.0452 and 0.418 | -0.0107 and 0.182 | 0.108 and 0.154 | -0.114 and 0.575 | 0.0078 and 0.468 | -0.472 (inactive) and -0.891 (inactive) | 0.43 and 0.682 | 0.0554 and 0.185 | 0.219 and -0.108 | 0.0539 and 0.0407 | 0.404 and 0.209 | 0.773 and 0.105 |
| CCCC[C@@H]1CN2[C@H](c3ccc(Br)cc3)[C@@H](C)CC[C@H]2C(=O)O1 | -0.214 and 0.499 | -0.156 (inactive) and -0.142 (inactive) | -19.4 (active) and -17.4 (active) | -0.269 (inactive) and -0.224 (inactive) | -0.461 and -0.18 | 0.298 (inactive) and 0.24 (inactive) | -0.234 and -0.145 | 0.16 and 0.31 | -0.391 and -0.433 | -0.174 and -0.137 | 0.186 and 0.254 | -0.385 and -0.192 | -0.492 and -0.707 | -0.475 (inactive) and 0.405 (inactive) | 0.124 and 0.115 | 0.0093 and -0.0119 | 0.283 and 0.308 | -0.427 and -0.351 | 0.407 and -0.117 | 0.574 and 0.485 |
| C=CCN(C(=O)C1N(CCCCCCO)C(=O)C2C(C(=O)O)C3C=CC21O3)C(C)(C)C (stereo not given) | -0.334 and -0.47 | -0.686 (inactive) and -0.559 (inactive) | -1.43 (inactive) and -0.867 (inactive) | -0.235 (inactive) and -0.724 (inactive) | -0.773 and 2.17 | 0.137 (inactive) and -0.31 (inactive) | -0.231 and -0.0217 | -2.53 and -1.64 | -0.763 and -1.42 | -0.253 and -0.375 | 2.09 and 0.74 | -0.164 and -0.432 | 0.991 and 1.09 | 0.717 (inactive) and 1.5 (inactive) | -2.17 and -2.31 | -1.18 and -1.05 | -2.13 and -1.6 | -2.45 and -1.52 | -3.24 and -3.14 | -3.68 and -2.77 |
